The nature of assay [1]: NCI Yeast Anticancer Drug Screen. Data for the rad50 strain (AID 155).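 Also: 0% = growth of vehicle-only cultures of the same strain.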 The settings on record: S. cerevisiae rad50 strain growth inhibition; at 50.0 µM; hits give high values. Summed up:
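Yeast carrying a defined DNA repair defect were exposed to test compounds, and growth was compared with vehicle-treated controls to give percent inhibition.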

Assay [2] is described as follows: NCI Yeast Anticancer Drug Screen. Data for the mec2-1 strain (AID 157). The settings on record: S. cerevisiae mec2-1 strain, at 50.0 µM, hits give high values. Summed up:
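Test agents were screened against the mec2-1 yeast strain, with defined DNA repair or cell cycle alteration. Growth was scored as inhibition against vehicle-only controls.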

Assay [3] can be described thus: NCI Yeast Anticancer Drug Screen. Data for the sgs1 mgt1 strain (AID 161).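 Also: 0% = growth of cultures given vehicle only.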 The conditions noted are these: S. cerevisiae sgs1 mgt1 strain, at 50.0 µM, hits give high values. The essentials:
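Inhibition of yeast growth, normalised to vehicle-treated controls, is reported for a strain bearing genetic alterations in DNA damage repair.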

A short description of assay [4]: NCI Yeast Anticancer Drug Screen. Data for the cln2 rad14 strain (AID 165).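 Also: 0% = growth equal to vehicle treated cultures.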 The conditions noted are these: S. cerevisiae cln2 rad14 strain, at 50.0 µM, hits give high values. The essentials:
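Growth of compound-exposed yeast (cln2 rad14 genotype) measured and expressed as inhibition relative to vehicle.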

The nature of assay [5]: NCI Yeast Anticancer Drug Screen. Data for the bub3 strain (AID 167). The settings on record: S. cerevisiae bub3 mutant strain, at 50.0 µM, hits give high values. Summed up: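 Compounds were applied to a genetically altered yeast strain carrying a cell-cycle control defect. Growth inhibition was scored against vehicle-treated controls.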
Assay [6] can be described thus: NCI Yeast Anticancer Drug Screen. Data for the mlh1 rad18 strain (AID 175). The conditions noted are these: S. cerevisiae mlh1 rad18 strain growth inhibition; at 50.0 µM; hits give high values. Summed up:
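In this whole-cell yeast screen, a strain with altered DNA damage repair is challenged with compound, and its growth is measured against matched vehicle-treated controls.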

Compounds without any hit were thinned out: in the full panel of roughly 79,000, 15% have a hit. Unmarked numbers belong to inactive results. The source made the active and inactive calls. Rule as the data show it: active = growth inhibition above about 70%; inactive = the rest.

For `O=C(O)c1cc2cc(Br)ccc2c(Br)c1O`, the growth inhibition is -3.75% in assay [1]; -25.7% in assay [2]; -8% in assay [3]; -71.3% in assay [4]; -24.2% in assay [5]; -3.85% in assay [6].

Regarding `O=C(Nc1ccccc1Cl)c1ccc(F)cc1`, the growth inhibition in assay [1] was -2.25%; in assay [2] it was -12.2%; in assay [3], 15%; in assay [4], 7.4%; in assay [5] it was -21.4%; in assay [6], -3.85%.

As to `CCc1c2cc(OC)c(OC)cc2cc2c3cc(OC)c(OC)cc3cc[n+]12` (tested in a mixture with another compound), the growth inhibition in assay [1] was -23.1%; in assay [2], -22.4%; in assay [3] it was -20.1%; in assay [4] it was -20.9%; in assay [5] it was -42%; in assay [6], -11.7%.

Turning to `CCCCCCC(=O)/C=C/c1ccccc1OCOC`, the growth inhibition in assay [1] was -3.35%; in assay [2], -9.8%; in assay [3], 4.6%; in assay [4], -13.7%; in assay [5] it was -18.9%; in assay [6] it was -4.45%.

In the case of `CN(C)c1ccc(/C=C(\C#N)c2ccc(Cl)cc2Cl)cc1`, the growth inhibition in assay [1] was -15.8%; in assay [2] it was -14.7%; in assay [3] it was -0.35%; in assay [4], -25.6%; in assay [5] it was 7%; in assay [6], 0.95%.

In the case of `CC(O)C1OC(n2cnc3c(=S)nc[nH]c32)C(O)C1O` (stereo unspecified), the growth inhibition in assay [1] is 7.5%; in assay [2], 15.7%; in assay [3], 0.6%; in assay [4], -98.1%; in assay [5], -4.85%; in assay [6], -13.3%.

On to `CC(=O)Oc1ccc2c(c1)CCC1C2CCC2(C)CC(OC(C)=O)CC12` (stereo unspecified), for which the growth inhibition was 12.4% in assay [1]; -10.3% in assay [2]; -19.2% in assay [3]; 2.95% in assay [4]; 0.8% in assay [5]; -21.8% in assay [6].

As to `NC(Cc1ccc(F)cc1)(C(=O)O)c1ccccc1` (stereo unspecified), the growth inhibition in assay [1] was 5.2%; in assay [2], 28.5%; in assay [3], 8.55%; in assay [4], -23.4%; in assay [5], 5.85%; in assay [6] it was 28.8%.

Turning to `COc1ccc(C(=O)C2CCC(C(=O)O)C2)cc1` (stereo unspecified), the growth inhibition is -25.4% in assay [1]; -27.9% in assay [2]; -5.35% in assay [3]; -6.35% in assay [4]; -21.9% in assay [5]; -13.2% in assay [6].

For `COCOc1ccc(C(=O)C(C)c2ccc(OCOC)cc2OCOC)c(O)c1` (stereo unspecified), the growth inhibition in assay [1] was 39.4%; in assay [2], 17.2%; in assay [3] it was 26.8%; in assay [4], 23.2%; in assay [5], 40.8%; in assay [6] it was 36.8%.

In the case of `CCCCCCCCC(Nc1ccccc1)C(O)CCCCCCCC(=O)O` (stereo unspecified) (tested in a mixture with another compound), the growth inhibition in assay [1] is -0.1%; in assay [2], 1.8%; in assay [3], 7.5%; in assay [4], -6.1%; in assay [5], -7.35%; in assay [6], 16.2%.

`Cc1nc2nncn2c(=O)[nH]1`: the growth inhibition in assay [1] was 9.35%; in assay [2] it was -0.4%; in assay [3] it was 31.8%; in assay [4] it was 15.4%; in assay [5] it was 6.1%; in assay [6] it was 17.9%.

As to `Nc1nc2c(c(=O)[nH]1)C(c1ccccc1)C(c1ccccc1)C2` (stereo unspecified), the growth inhibition in assay [1] was -2.85%; in assay [2], -8.65%; in assay [3] it was 3.8%; in assay [4], -27.4%; in assay [5], -9.5%; in assay [6], 0.15%.

Regarding `NC(=O)C1(c2cccs2)CCCC1`, the growth inhibition in assay [1] was 4.9%; in assay [2] it was 3.4%; in assay [3], 6.5%; in assay [4] it was -26.1%; in assay [5], -12.3%; in assay [6], 26.2%.

On to `O=C(Nc1ccccc1)Nc1ccccc1C(=O)O`, for which the growth inhibition in assay [1] is -5.8%; in assay [2], -22%; in assay [3], -16.4%; in assay [4], -54.6%; in assay [5], -16.2%; in assay [6] it was -31.3%.

For the molecule `O=C(N(CCc1ccc(O)cc1)Cc1ccc2c(c1)OCO2)C(F)(F)F`, the growth inhibition is 98% (active) in assay [1]; 96.8% (active) in assay [2]; 92.4% (active) in assay [3]; 92.4% (active) in assay [4]; 97.2% (active) in assay [5]; 98.6% (active) in assay [6].

For the molecule `OCC1=CC(c2ccccc2)(c2ccccc2)c2ccccc21`, the growth inhibition was 95.2% (active) in assay [1]; 96.3% (active) in assay [2]; 96.7% (active) in assay [3]; 93.2% (active) in assay [4]; 95.5% (active) in assay [5]; 95.4% (active) in assay [6].

Turning to `c1ccc2sc(-c3nc4ccccc4s3)nc2c1`, the growth inhibition was 26.3% in assay [1]; 11.7% in assay [2]; 5.55% in assay [3]; -21.7% in assay [4]; 8.3% in assay [5]; 12.4% in assay [6].

Consider `CCc1cccc(C(C)(C)C)c1NC(=S)N/C=C(/C#N)C(N)=O`, for which the growth inhibition was 8.2% in assay [1]; -7.45% in assay [2]; 16.9% in assay [3]; 13.7% in assay [4]; -15.9% in assay [5]; 11.8% in assay [6].

For `Fc1c(F)c(F)c(CSc2nc3ccccc3[nH]2)c(F)c1F`, the growth inhibition is -42% in assay [1]; -20.1% in assay [2]; -26.7% in assay [3]; -7.35% in assay [4]; 0.35% in assay [5]; -16.7% in assay [6].

In the case of `CC(=O)OCCOC1c2ccccc2-c2ccccc21`, the growth inhibition in assay [1] is 7.1%; in assay [2], -2.75%; in assay [3] it was 18.2%; in assay [4], 18.6%; in assay [5] it was 25.3%; in assay [6] it was 13.8%.

The values are drawn from PubChem BioAssay (NCI).
